In ChEMBL document CHEMBL3988442, “University of Dundee, Small-Polar-MMV Screening Library” (2021):
The campaign covered roughly 69,000 compounds. About 1,000 (1.4%) showed an effect of 50% or more. This excerpt belongs to a sample that is enriched for strong results.

System: Leishmania donovani
Assay: Leishmania intramacrophage assay
Format: functional, organism-based
Set-up: scale not given: in the data most compounds retested in dose-response had high values

O=C(O)C(F)(F)F.O=C(O)C(F)(F)F.c1coc(CN2CCCn3c(CN4CCOCC4)nnc3C2)c1
Percent Effect (30.3 µM, […]): 2.025%

O=c1ccc(-c2cccs2)nn1CN1CCN(c2ccccn2)CC1
Percent Effect (30.3 µM, […]): 5.805%

CCNS(=O)(=O)c1cccc(CSC)c1
Percent Effect (30.3 µM, […]): 64.35%

CCN(CC)CCNS(=O)(=O)c1cccc(CSC)c1
Percent Effect (30.3 µM, […]): -28.14%

CSCc1cccc(S(=O)(=O)NCCO)c1
Percent Effect (30.3 µM, […]): 7.47%

O=C(NCc1ccccn1)NC1CCOc2ccccc21 (configuration not stated)
Percent Effect (30 µM, 30.03 µM): 24.88%

Cc1cc(CN(C)C(=O)c2ccc(F)cc2F)no1
Percent Effect (30.3 µM, […]): -6.199%

Cc1ccc(CN2CCC(c3cnccn3)CC2)s1
Percent Effect (30.3 µM, […]): 12.08%

Cc1ccc(CN2CCCC(c3cnccn3)C2)s1 (configuration not stated)
Percent Effect (30.3 µM, […]): 27.06%

Cc1ccc(CN2CCOC(c3cnccn3)C2)s1 (configuration not stated)
Percent Effect (30.3 µM, […]): 57.91%

COc1ccc(CNC(C)c2ccc(Cl)c(Cl)c2)c(OC)c1OC (configuration not stated)
Percent Effect (30.3 µM, […]): 55.53%

COc1ccc(CNC(C)c2ccc(Cl)cc2)c(OC)c1OC (configuration not stated)
Percent Effect (30.3 µM, […]): 11.12%

COc1ccc(CNC(C)c2cccc(Cl)c2)c(OC)c1OC (configuration not stated)
Percent Effect (30 µM, 30.03 µM): 25.49%

CCOC(=O)N1CCN(c2nc(CCN)nc3sc(C)c(C)c23)CC1
Percent Effect (30.3 µM, […]): 81.77%

Cc1sc2nc(CCN)nc(N3CCS(=O)(=O)CC3)c2c1C
Percent Effect (30.3 µM, […]): 0.7518%

Cc1sc2nc(CCN)nc(N3CCC(N4CCCC4)CC3)c2c1C
Percent Effect (30.3 µM, […]): 27.1%

Cc1sc2nc(C(F)(F)F)nc(N3CCN(C)CC3)c2c1C
Percent Effect (30.3 µM, […]): 9.999%

Cc1sc2nc(CCN)nc(N3CC(N4CCCCC4)C3)c2c1C
Percent Effect (30.3 µM, […]): 85.94%

Cc1sc2nc(CCN)nc(N3CCN(S(C)(=O)=O)CC3)c2c1C
Percent Effect (30.3 µM, […]): -0.9568%

Cc1ccc(NC(=O)N2CCOC(C)(c3cnn(C)c3)C2)c(C)c1 (configuration not stated)
Percent Effect (30.3 µM, […]): 12.13%

Cc1nn(C)c(C)c1S(=O)(=O)N(C)Cc1nn(C)c(Cl)c1Cl
Percent Effect (30.3 µM, […]): 1.519%

Cc1cn2c(n1)CCC(NC(=O)c1oc(Br)cc1C)C2 (configuration not stated)
Percent Effect (30 µM): 33.37%

N#Cc1ccc(N2CC3(CCN(c4nccs4)C3)C2)nc1.O=CO.O=CO
Percent Effect (30.3 µM, […]): 9.16%

O=C1CC2(CCCC2)CN1CCOc1ccc(F)cc1
Percent Effect (30.3 µM, […]): 12.36%

CCN1CC2(CCN(CCOc3ccc(F)cc3)CC2)CC1=O
Percent Effect (30.3 µM, […]): 52.2%

CCN1CC2(CCC1=O)CCN(CCOc1ccc(F)cc1)CC2
Percent Effect (30.3 µM, […]): 19.57%

Cn1cc(C(=O)OC2CN(c3nc4c(C(F)(F)F)cccc4s3)C2)nn1
Percent Effect (30.3 µM, […]): 15.05%

Cc1ccc(C(=O)NCC(O)CN2CCCC2=O)cc1Cl (configuration not stated)
Percent Effect (30.3 µM, […]): -2.277%

Cc1csc(CCNC(=O)C2CCCN(C3CCOCC3)C2)n1 (configuration not stated)
Percent Effect (30.3 µM, […]): -3.021%

O=C(NCCc1c[nH]cn1)C1CCCN(C2CCOCC2)C1 (configuration not stated)
Percent Effect (30.3 µM, […]): -4.763%

Cn1c(CCNC(=O)C2CCCN(C3CCOCC3)C2)n[nH]c1=O (configuration not stated)
Percent Effect (30.3 µM, […]): 60.82%

CC(C)c1nc(CN(C)C(=O)C2CC(=O)N(Cc3ccncc3)C2)cs1 (configuration not stated)
Percent Effect (30.3 µM, […]): 1.333%

Cn1ccnc1CN1CCC2(CC1)CC(NC(=O)c1ccccn1)CO2.O=C(O)C(F)(F)F (configuration not stated)
Percent Effect (30 µM, 30.03 µM): 2.919%

O=C(NC1COC2(CCN(Cc3ccccn3)CC2)C1)c1ccccn1.O=C(O)C(F)(F)F (configuration not stated)
Percent Effect (30 µM, 30.03 µM): 99.23%

Cc1nc(C(=O)N(C)C)nn1-c1ccccc1C(C)C
Percent Effect (30.3 µM, […]): 17.02%

CCN1CC2(CC1=O)CN(Cc1cnn(C)c1)CCN(C(C)=O)C2.O=C(O)C(F)(F)F (configuration not stated)
Percent Effect (30 µM, 30.03 µM): 8.348%

O=C(NCCc1ccccc1)C1CCC(Cn2cnnn2)CC1 (configuration not stated)
Percent Effect (30 µM, 30.03 µM): 4.824%

COCC(=O)N1CCN(S(=O)(=O)c2ccccc2)[C@H]2CS(=O)(=O)C[C@H]21
Percent Effect (30.3 µM, […]): 50.92%

CCC(=O)N1CCN(S(=O)(=O)c2cccc(F)c2)[C@H]2CS(=O)(=O)C[C@H]21
Percent Effect (30.3 µM, […]): 19.41%

COCC(=O)N1CCN(S(=O)(=O)c2cccs2)[C@H]2CS(=O)(=O)C[C@H]21
Percent Effect (30.3 µM, […]): -6.326%

CS(=O)(=O)CC(=O)N1C[C@@H]2COC[C@]2(c2nnc(C3CC3)o2)C1
Percent Effect (30 µM, 30.03 µM): 6.501%

COc1cccc2c1ccn2CCC(=O)Nc1c2c(nn1C)CSC2
Percent Effect (30.3 µM, […]): -9.12%

CCN(CC)C(=O)CS(=O)(=O)c1cc(OC)c(OC)cc1C
Percent Effect (30.3 µM, […]): -79.93%

N#Cc1c(F)cccc1N1CCC(C(=O)Nc2nccs2)CC1
Percent Effect (30.3 µM, […]): 8.432%

N#Cc1c(F)cccc1N1CCCC(C(=O)Nc2nncs2)C1 (configuration not stated)
Percent Effect (30.3 µM, […]): 39.68%

N#Cc1c(F)cccc1N1CCN(C(=O)Nc2nncs2)CC1
Percent Effect (30.3 µM, […]): 50.08%

COCCN(Cc1ccccc1)Cc1nc(-c2ccsc2)no1
Percent Effect (30.3 µM, […]): 22.89%

CCN1CCN(C(C)(C)CNc2nc(C)cc(C3CCC3)n2)CC1
Percent Effect (30.3 µM, […]): 54.39%

Cc1cc(C2CCC2)nc(NCC(C)(C)N2CCOCC2)n1
Percent Effect (30.3 µM, […]): 23.38%

Cc1cc(C2CCC2)nc(NCC(C)(C)N2CCCC2)n1
Percent Effect (30.3 µM, […]): 9.291%

CCc1nc(C)c([C@H]2CN(C)C[C@@H]2C(=O)NCCc2cnccn2)[nH]1
Percent Effect (30 µM, 30.03 µM): 23.64%

CCNC(=O)NC(=O)CN1CCOC(c2ccccc2Cl)C1 (configuration not stated)
Percent Effect (30.3 µM, […]): 7.788%

CN(C)CCNc1cc(-c2ncccn2)c2cc[nH]c2n1
Percent Effect (30.3 µM, […]): 4.01%

N#Cc1c(N)nc2c(c1C1CCOC1)CCc1cc(O)ccc1-2 (configuration not stated)
Percent Effect (30.3 µM, […]): -89.94%

COc1ccc2c(c1OC)Cc1c-2nc(N)c(C#N)c1C1CCOC1 (configuration not stated)
Percent Effect (30.3 µM, […]): 11.41%

COc1ccc2c(c1)Cc1c-2nc(N)c(C#N)c1C1CCOC1 (configuration not stated)
Percent Effect (30.3 µM, […]): 63.86%

Cc1nn(C)c(N(C)C)c1CNCc1cccc(OCCN(C)C)c1
Percent Effect (30 µM, 30.03 µM): -13.13%

COc1cccc(CN(C)C(=O)CN2CC(n3nc(C)cc3C)C2)c1
Percent Effect (30 µM, 30.03 µM): 4.207%

COc1ccccc1CN(C)C(=O)CN1CC(n2nc(C)cc2C)C1
Percent Effect (30.3 µM, […]): 72.41%

Cc1cc(C)n(C2CN(CC(=O)N(C)Cc3ccco3)C2)n1
Percent Effect (30.3 µM, […]): -0.4731%

CC(=O)N1CCC(N2CC[C@H](c3nc4cc(C)ccc4o3)C2)CC1
Percent Effect (30.3 µM, […]): 22.67%

CCn1nc(C)c2ncnc(NCC(=O)N3CCOCC3)c21
Percent Effect (30 µM, 30.03 µM): 13.04%

CCN(CC)C(=O)Cn1ccc2cc(NC(=O)NC3CC3)ccc21
Percent Effect (30 µM): 18.91%

Cc1ccoc1C(=O)N1CC[C@H]2[C@@H]1CCC(=O)N2c1cccnc1.O=C(O)C(F)(F)F
Percent Effect (30.3 µM, […]): 3.255%

Cc1ccc(C(=O)N2CC[C@H]3[C@@H]2CCC(=O)N3c2cccnc2)o1.O=C(O)C(F)(F)F
Percent Effect (30.3 µM, […]): 56.88%

O=C(c1cccs1)N1CC[C@H]2[C@@H]1CCC(=O)N2c1cccnc1
Percent Effect (30.3 µM, […]): -14.6%

O=C(O)C(F)(F)F.O=C1CC[C@H]2[C@H](CCN2c2ncccn2)N1c1ccccc1
Percent Effect (30.3 µM, […]): 50.79%

O=C(c1cnccn1)N1CC[C@H]2[C@@H]1CCC(=O)N2c1cccnc1
Percent Effect (30.3 µM, […]): 69.01%

Cc1cnc(N2CC[C@H]3[C@@H]2CCC(=O)N3c2ccccc2)nc1.O=C(O)C(F)(F)F
Percent Effect (30.3 µM, […]): 39.44%

Cc1cnc(C(=O)N2CC[C@H]3[C@@H]2CCC(=O)N3c2cccnc2)cn1.O=C(O)C(F)(F)F
Percent Effect (30.3 µM, […]): 26.72%

O=C(O)C(F)(F)F.O=C1CC[C@H]2[C@H](CCN2c2ncc(F)cn2)N1c1ccccc1
Percent Effect (30.3 µM, […]): 36.83%

O=C(c1cscn1)N1CC[C@H]2[C@@H]1CCC(=O)N2c1ccccc1
Percent Effect (30.3 µM, […]): 4.628%

CCc1cc(NCCc2cnccn2)n2nc(C)c(C)c2n1
Percent Effect (30.3 µM, […]): 3.819%

CNC(=O)[C@H]1CCS(=O)(=O)[C@@H]2CN(Cc3ccc(OC)cc3)C[C@H]12
Percent Effect (30 µM, 30.03 µM): 7.266%

Cc1cccc(C(=O)N2CCCCC2c2nc3cc(F)ccc3[nH]2)n1 (configuration not stated)
Percent Effect (30.3 µM, […]): 32.48%

Cc1noc([C@@H]2CC[C@@H]3[C@@H](CCN3c3nnc(C)s3)O2)n1.O=C(O)C(F)(F)F
Percent Effect (30.3 µM, […]): 50.59%

Cc1noc([C@@H]2C[C@@H]3CCN(c4nnc(C)s4)C[C@H]3O2)n1.O=C(O)C(F)(F)F
Percent Effect (30.3 µM, […]): 45.73%

Cc1noc([C@H]2C[C@@H]3CCN(c4nnc(C)s4)C[C@H]3O2)n1.O=C(O)C(F)(F)F
Percent Effect (30.3 µM, […]): 7.673%

O=C(NCCc1nnc2n1CCC2)NCC1(c2ccccc2F)CC1
Percent Effect (30.3 µM, […]): 6.319%

CC(C)NC(=O)C[C@@H]1CCNC[C@@H]1Cc1cc(-c2ccccc2)on1
Percent Effect (30.3 µM, […]): -4.938%

O=C(NCC1CC2(CO1)CN(c1ncccn1)C2)C1CCC1 (configuration not stated)
Percent Effect (30.3 µM, […]): 1.586%

CCOC(=O)N1CCC(NC(=O)Nc2cccnc2OCC)CC1
Percent Effect (30 µM): 21.62%

COCCNC(=O)c1cc(-c2ccc3c(c2)CCO3)n[nH]1
Percent Effect (30.3 µM, […]): -2.658%

O=C(Nc1ccccc1)C1CN(Cc2ccco2)CC12CCOCC2.O=C(O)C(F)(F)F (configuration not stated)
Percent Effect (30.3 µM, […]): 14.17%

O=C(Nc1ccccc1)C1CN(CC2CCOCC2)CC12CCOCC2.O=C(O)C(F)(F)F (configuration not stated)
Percent Effect (30.3 µM, […]): 6.071%

O=C(Nc1ccccc1)C1CN(CC2CC2)CC12CCOCC2.O=C(O)C(F)(F)F (configuration not stated)
Percent Effect (30 µM, 30.03 µM): 52.69%

Cc1nccn1C1CCCN(C(=O)CCNc2ncccn2)C1 (configuration not stated)
Percent Effect (30 µM): -4.975%

COc1ncccc1CN1CCc2[nH]nc(C(=O)N(C)C)c2C1
Percent Effect (30.3 µM, […]): 13.46%

FC(F)(F)c1nc(NC2CCCC2)c2ccccc2n1
Percent Effect (30 µM, 30.03 µM): 52.6%

FC(F)(F)c1nc(NC2CCCCC2)c2ccccc2n1
Percent Effect (30.3 µM, […]): 22.7%

FC(F)(F)c1nc(NC2CCc3ncnn3C2)c2ccccc2n1 (configuration not stated)
Percent Effect (30.3 µM, […]): -21.34%

COc1ccc(NC(=O)CCc2c(C)nc3cc(O)nn3c2C)cn1
Percent Effect (30 µM, 30.03 µM): 19.21%

CCC(CC)C(=O)N1CCN(Cc2nc3ccccc3c(=O)[nH]2)CC1
Percent Effect (30.3 µM, […]): 0.3817%

CN(Cc1nccs1)C1CCN(c2cccc(-c3cscn3)c2)CC1
Percent Effect (30.3 µM, […]): 8.314%

c1cc(-c2cscn2)cc(N2CCC(NCCc3cccs3)CC2)c1
Percent Effect (30.3 µM, […]): 68.46%

CN(C)CCCN(C)C1CCN(c2cccc(-c3cscn3)c2)CC1
Percent Effect (30.3 µM, […]): 61.93%

Cc1cc(CN(C)C2CCN(c3cccc(-c4cscn4)c3)CC2)on1
Percent Effect (30.3 µM, […]): 19.61%

CC(C)CC(C)NC1CCN(c2cccc(-c3cscn3)c2)CC1 (configuration not stated)
Percent Effect (30.3 µM, […]): 17.78%

CN(Cc1cnn(C)c1)C1CCN(c2cccc(-c3cscn3)c2)CC1
Percent Effect (30.3 µM, […]): 12%

c1ccc(-c2cccc(N3CCC(NCCc4cscn4)CC3)c2)cc1
Percent Effect (30.3 µM, […]): 97.96%

O=C1CCCN1c1cccc(N2CCC(NCCc3cscn3)CC2)c1
Percent Effect (30.3 µM, […]): 16.35%

CN(Cc1ccon1)C1CCN(c2cccc(-c3cscn3)c2)CC1
Percent Effect (30.3 µM, […]): -3.333%
